Out of some 310,000 compounds screened, about 3,800 (1.2%) were called active.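 The calls were made as follows: active = ratio B-score over 3 SD below the library mean, with starting fluorescence within 5 SD of its mean; inactive = the rest, inconclusive results apart.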 The sample as a whole holds a higher share of actives than the screen did.

Chain of Potassium channel subfamily K member 9 (Homo sapiens) (Q9NPC2 whole entry, looked up): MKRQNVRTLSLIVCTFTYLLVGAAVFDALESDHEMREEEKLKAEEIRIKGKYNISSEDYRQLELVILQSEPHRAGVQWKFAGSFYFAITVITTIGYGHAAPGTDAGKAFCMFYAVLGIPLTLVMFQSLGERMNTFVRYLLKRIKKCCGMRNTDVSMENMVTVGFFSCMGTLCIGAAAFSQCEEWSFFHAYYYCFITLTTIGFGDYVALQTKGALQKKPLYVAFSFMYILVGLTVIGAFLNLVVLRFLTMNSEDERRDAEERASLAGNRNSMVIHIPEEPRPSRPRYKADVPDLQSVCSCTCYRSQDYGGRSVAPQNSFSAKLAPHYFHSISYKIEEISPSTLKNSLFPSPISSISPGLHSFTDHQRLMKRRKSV

The test addresses Potassium channel subfamily K member 9 (Homo sapiens) (UniProt Q9NPC2). The experiment in a line: KCNK9 potassium channel inhibitors, primary screen, HEK293 cells, thallium flux (AID 488922).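 As to B-score: negative B-score means less thallium flux so channel inhibition.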 The note with it: HEK293 KCNK9, FluxOR thallium flux fluorescence, at 10 µM; hits give low values.
For `Cc1ccc(S(=O)(=O)NC(C)C(=O)NCc2ccc(Cl)cc2)cc1` (configuration not stated), the B-score entry was “inactive”.
Under `COc1cc(/C=C/C(=O)O)cc(S(=O)(=O)Nc2ccccc2C(=O)NCCc2ccccc2)c1OC` stands “inactive”; under `COc1cccc(NC(=S)N(CCc2c(C)[nH]c3ccccc23)Cc2ccco2)c1`, -9.04 (active).
Under `O=C(Cn1nnc(N2CCCCC2)n1)c1ccc(Cl)c(Cl)c1` stands “inactive”; under `COc1ccccc1N1CC(C(=O)Nc2nnc(SCC(=O)NCC3CCCO3)s2)CC1=O` (configuration not stated), “inactive”; under `CCOc1ccccc1N1CCN(C(=S)Nc2ccc(S(N)(=O)=O)cc2)CC1`, “inactive”.
For `CCN(CC(=O)NCC(=O)Nc1cccc(C)c1C)Cc1ccccc1`, the B-score entry is “inactive”.
Turning to `COc1ccc(CN2CCC(c3nc4ccc(Cl)cc4[nH]3)CC2)cc1`, the B-score result was “inactive”.
With `O=C(Nc1ccc(Cl)cc1)C1c2cccc[n+]2CC(=O)N1Cc1ccc2c(c1)OCO2` (configuration not stated) the entry was “inactive”; with `Cc1cnc(NC(=O)c2ccccn2)s1`, “inactive”; with `COc1ccc(C2=NS(=O)(=O)N(C)C(C(=O)N3CCCCC3)=C2)cc1`, “inactive”.
Under `O=C(NCCc1ccccc1)c1ccc2c(c1)N(Cc1ccccc1)CCS2` stands -9.05 (active); under `CC(=O)Nc1ccc(SCC(=O)Nc2ccccc2Oc2ccccc2)cc1`, “inactive”.
For `N#Cc1c(NCCO)ccc([N+](=O)[O-])c1NCCO`, the B-score result is “inactive”.
With `COc1ccccc1OCC(=O)O/N=C(\N)c1ccccn1` the entry was “inactive”; with `Cc1ccc(OCC(=O)Nc2ccc(NC(=O)c3cccs3)cc2)c(C)c1`, “inactive”; with `CN(C)C(=O)c1ccc2c(c1)C1C3CCC(C3)C1C(c1ccccc1)N2` (configuration not stated), “inactive”.
Under `Cc1ccc(CN(Cc2cccnc2)C(=S)Nc2cc(Cl)ccc2C)cc1` stands -7.5 (active).
With `O=C(/C=C/NNC(=O)c1cccc(Br)c1)c1ccccc1` the figure was -12.9 (active); with `CC1CCCCC1NC(=O)COC(=O)Cc1ccc(Br)cc1` (configuration not stated), “inactive”; with `COc1ccc(-n2c(=O)[nH]c3cc(C(=O)NCCc4ccc(OC)c(OC)c4)ccc3c2=O)c(OC)c1`, “inactive”.
Consider `CCOC(=O)C1CCCN(S(=O)(=O)c2ccc(-n3cnnn3)c(C)c2)C1` (configuration not stated), for which the B-score entry is “inactive”.
Under `O=C(CCc1nnc2ccc(NCc3ccccc3Cl)nn12)NCC1CCN(C2CCCC2)C1` (configuration not stated) stands “inactive”; under `CCn1c(SCC(=O)Nc2cc(C)c(Cl)cc2OC)nnc1-c1ccco1`, “inactive”.
Under `CCOC(=O)N1CCN(C(=O)c2ccc3c(c2)N(Cc2ccc(C)cc2)CCS3)CC1` stands “inactive”.
With `Cc1cccc(CC(=O)N2CCN=C2SCc2ccc([N+](=O)[O-])cc2)c1` the entry was “inactive”; with `CCOC(=O)C(C)Sc1nc2ccccc2c(=O)n1CC1CCCCC1` (configuration not stated), -11.7 (active).
Turning to `O=C(Oc1ccccc1C(=S)N1CCCCC1)c1cc([N+](=O)[O-])cc([N+](=O)[O-])c1`, the B-score result is “inactive”.
Under `CN(CCC(=O)Nc1cc(S(=O)(=O)N(C)C)ccc1Cl)CC(=O)Nc1ccc(F)cc1` stands -12.2 (active); under `c1ccc(C2c3[nH]c4ccccc4c3CCN2Cc2cccn2-c2cccnc2)nc1` (configuration not stated), “inactive”.
With `COc1ccccc1-n1ccnc(SCC(=O)NC2CCCCC2)c1=O` the entry was “inactive”; with `COc1cccc(CC2(CO)CCCN(Cc3ccc(OC(F)F)cc3)C2)c1` (configuration not stated), “inactive”.
With `O=C(Nc1cccc(Cl)c1)Nc1ccccc1NS(=O)(=O)c1cccs1`, the B-score was -7.87 (active).
Under `O=C(COC(=O)c1cccc(Br)c1)Nc1cccc2c1C(=O)c1ccccc1C2=O` stands “inactive”; under `O=[N+]([O-])c1c(NCCO)cc(Sc2nc3ccccc3s2)c2nonc12`, “inactive”.
As to `CC(=O)Nc1ccc(NC(=O)CN2C(=O)COc3ccc(S(=O)(=O)N4CCCCC4)cc32)cc1`, the B-score result is “inactive”.
With `COc1ccc2c(CC(=O)N3CCc4cc(OC)c(OC)cc4C3)coc2c1` the entry was “inactive”; with `CC(Sc1nc(-c2ccccc2)cc(C(F)(F)F)n1)C(=O)Nc1ccc2c(c1)OCO2` (configuration not stated), “inactive”.
With `c1coc(CNc2ncnc3ccccc23)c1` the entry was “inactive”; with `COc1ccccc1C(=O)NN1C(=O)C2C3C=CC(O3)C2C1=O` (configuration not stated), “inactive”; with `Cc1cc2ccccn2c1C(=O)c1cccc(F)c1`, -13.4 (active).
With `Cc1cc(C)n2nc(CNS(=O)(=O)c3c(F)c(F)c(F)c(F)c3F)nc2n1` the entry was “inactive”; with `N/C(=N\S(=O)(=O)c1ccc(Cl)cc1)N1CCOCC1`, “inactive”; with `O=S(=O)(NC1CCCCC1N1CCN(c2ccccc2F)CC1)c1ccccc1` (configuration not stated), -7.59 (active).
Regarding `COc1cnn(-c2ccc([N+](=O)[O-])cc2)c(=O)c1Cl`, the B-score result was “inactive”.
Under `O=C(Nc1ccc(F)cc1)C1CCCN(S(=O)(=O)c2ccc(-n3cnnn3)cc2)C1` (configuration not stated) stands “inactive”; under `CCOC(=O)N1CCC(N(CCOC)C(=O)Nc2ccc(C)c(C)c2)CC1`, “inactive”; under `OC(COCCC12CC3CC(CC(C3)C1)C2)CN1CCCCC1` (configuration not stated), “inactive”.
Under `COc1cccc(-c2cc3nc4c(c(N5CCC6(CC5)OCCO6)n3n2)CCCC4)c1` stands -9.24 (active).
With `Oc1ccccc1CN1CCN(C(c2ccccc2)c2ccccc2)CC1` the entry was “inactive”.
As to `O=C(Cc1cccs1)N(CC1CCCO1)C1(C(=O)NC2CCCCC2)CCCCC1` (configuration not stated), the B-score result is “inactive”.
With `CN(c1ccccc1)c1ccc(/C=c2\s/c(=C(/C#N)C(=O)C(C)(C)C)n(Cc3ccco3)c2=O)cc1` the entry was “inactive”.
Under `COC(=O)c1cn(CC(=O)NCc2cccs2)c2ccccc12` stands “inactive”; under `COC(=O)N/N=C/c1cn(CCCOc2ccc(C)cc2)c2ccccc12`, “inactive”.
Under `COc1cccc(-c2ccc(SCC(=O)N3CCN(c4ccccc4)CC3)nn2)c1` stands “inactive”; under `COc1cccc(OC)c1C(=O)Nc1sc2c(c1C(N)=O)CCCC2`, -11.2 (active); under `O=S(=O)(NCc1ccc(Cl)cc1Cl)c1cccs1`, “inactive”.
For the compound `CNS(=O)(=O)c1cccc(C(=O)NCC2CCCCC2)c1`, the B-score result was “inactive”.
With `O=C(NCCN1CCOCC1)c1ccc2c(c1)N(Cc1ccc(Cl)cc1)CCS2` the entry was “inactive”; with `C/C=N/N(c1ccccc1)c1ccccc1`, “inactive”; with `O=C(Cn1cc(C(=O)c2cccs2)c2ccccc21)NCc1cccs1`, -13.5 (active).
With `O=C(Cn1nc([N+](=O)[O-])nc1Br)NC1CCCCC1` the entry was “inactive”; with `CC(=O)Nc1ccc(S(=O)(=O)NC(C)C(=O)OCC(=O)NC2CCCC2)cc1` (configuration not stated), “inactive”; with `Cc1ccc2nc(SCC(=O)N3CCN(c4ccccc4)CC3)nc(=O)n2c1`, “inactive”.
With `Cc1c(/C=N\NC(=O)c2cc3ccccc3o2)c2ccccc2n1C` the figure was -6.85 (active); with `CCCn1c(CCNc2nc(-c3ccc(OC)cc3)cs2)nc2ccccc21`, “inactive”.
On to `O=C1CCN(CCCc2ccccc2)CCN1CCO`, for which the B-score result was “inactive”.
Under `COc1ccc(NC(=O)CN(C)C(=O)CC2CCCCC2)cc1` stands “inactive”; under `O=S(=O)(Cc1nnnn1-c1ccc(Br)cc1)c1ccc(F)cc1`, “inactive”.
As for `CC12CCC(C(=O)N(c3cccc(Cl)c3)C1=O)C2(C)C` (configuration not stated), the B-score entry was “inactive”.
For `CC(C)c1nnc(NC(=O)C2CC(=O)N(CCc3ccc(F)cc3)C2)s1` (configuration not stated), the B-score result is “inactive”.
As for `O=C(/C=C/c1cccc([N+](=O)[O-])c1)N1CCN(Cc2ccccc2)CC1`, the B-score result was “inactive”.
With `COc1ccc(C2(CNC(=O)C(c3ccccc3)c3ccccc3)CCOCC2)cc1OC` the entry was “inactive”; with `CCCCCCCCC(=O)NCCOc1ccccc1`, “inactive”.
With `COc1ccc(Nc2ncnc3ccc(Br)cc23)c(OC)c1` the entry was “inactive”.
For `CCCCn1ccnc1C(=O)c1cccc(S(=O)(=O)N2c3ccccc3CC2C)c1` (configuration not stated), the B-score is -11.8 (active).
Under `COc1ccc(NC(=O)C2CCC(CNC(=O)[C@@H]3Cc4ccccc4CN3)CC2)cc1` (some centres not stated) stands “inactive”.
Take `O=C(CSc1ccccc1)Nc1cc(Cl)ccc1Oc1ccccc1`: the B-score is -8.08 (active).
On to `CN(C)/C=C(\C#N)C(=O)c1cccnc1Oc1cccc(F)c1`, for which the B-score result was “inactive”.
With `N/C(Cc1ccc([N+](=O)[O-])cc1)=N\OC(=O)COc1ccc2ccccc2c1` the figure was -7.84 (active); with `C=C1CCN([C@H](C(=O)NCc2cc(OC)c(OC)c(OC)c2)C(C)C)S(=O)(=O)c2ccccc21`, “inactive”; with `CCOC(=O)C(NS(=O)(=O)c1ccc(C)cc1)(C(F)(F)F)P(=O)(OCC(C)C)OCC(C)C` (configuration not stated), “inactive”.
On to `Cc1ccc(CNC(=O)C2(C(F)(F)F)C/C(=C\Cc3ccccc3)CCCO2)o1` (configuration not stated), for which the B-score entry is “inactive”.
Under `O=C(Nc1ccc2c(c1)OCCO2)c1ccoc1` stands “inactive”.
Take `COc1ccccc1NC(=O)c1cc(Cl)nnc1Cl`: the B-score entry is “inactive”.
With `Cc1ccc(-c2cc(C(=O)N/N=C/C=C/c3ccco3)c3ccccc3n2)cc1C` the entry was “inactive”; with `N#Cc1ccc(C(c2nnnn2CCc2ccccc2)N2CCCCCC2)cc1` (configuration not stated), -7.47 (active); with `O=C(CCNC(=O)c1ccc(Br)cc1)Nc1cccc(S(=O)(=O)N2CCCCC2)c1`, “inactive”.
With `Cc1ccnc(SCCn2c(N(C)Cc3ccccc3)nc3c2c(=O)n(C)c(=O)n3C)n1` the entry was “inactive”; with `Cc1nc(-c2ccc(F)cc2)c(CC(=O)Nc2cc(S(=O)(=O)N3CCCCC3)ccc2C)s1`, “inactive”; with `Cc1ccc(NC(=O)c2cc([N+](=O)[O-])ccc2Cl)c(O)c1`, -10.2 (active).
Under `CS(=O)(=O)n1nc(-c2ccccc2)nc1NCc1ccco1` stands “inactive”.
As for `Cc1nn(CC(=O)Nc2nc3ccccc3s2)c(C)c1[N+](=O)[O-]`, the B-score is -10.4 (active).
`Cc1ccc(N/N=C2\COC(C)(C)CC2=O)cc1`: the B-score result is “inactive”.
`Cc1cc(C)nc(-n2nc(C)cc2NC(=O)c2ccc(F)cc2F)n1`: the B-score entry is “inactive”.
With `COc1ccccc1N1CCN(c2ncnc3sc(C)c(-c4ccccc4)c23)CC1` the figure was -16.5 (active).
Regarding `CCC1=NN(C(=O)Cc2ccc([N+](=O)[O-])cc2)C(O)(c2ccc(Br)cc2)C1` (configuration not stated), the B-score is -9.93 (active).
With `O=C(NCc1ccccn1)Nc1ccc(Cl)cc1`, the B-score entry was “inactive”.
Under `O=C(COC(=O)c1cc2c(s1)CCCC2)NCc1ccccc1Cl` stands “inactive”.
In the case of `Fc1ccc2c(c1)C(c1cccnc1)=NNC(c1cccs1)=N2`, the B-score result is “inactive”.
With `CC(C)(C)c1ccc(CN2C(=O)c3ccccc3S2(=O)=O)cc1` the entry was “inactive”; with `CSCC[C@H](NC(=O)CCCn1nnc2ccccc2c1=O)C(=O)O`, “inactive”.

The record behind these values is PubChem BioAssay AID488922 (Johns Hopkins Ion Channel Center, 2010).
